Measurements reported in ChEMBL document CHEMBL1961873, “Compounds: GSK PKIS; Assays: Nanosyn kinase panel” (2012).

Columns and labels:
[1] = target: Sphingosine kinase 1 (Homo sapiens) (UniProt Q9NYA1); conditions: at 1 µM;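 further: mean SPHK1 inhibition value reported from the GSK PKIS kinase panel screen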
[2] = target: T1, Sphingosine kinase 2 (Homo sapiens) (UniProt Q9NRA0); conditions: at 0.1 µM
T1 sequence (whole entry): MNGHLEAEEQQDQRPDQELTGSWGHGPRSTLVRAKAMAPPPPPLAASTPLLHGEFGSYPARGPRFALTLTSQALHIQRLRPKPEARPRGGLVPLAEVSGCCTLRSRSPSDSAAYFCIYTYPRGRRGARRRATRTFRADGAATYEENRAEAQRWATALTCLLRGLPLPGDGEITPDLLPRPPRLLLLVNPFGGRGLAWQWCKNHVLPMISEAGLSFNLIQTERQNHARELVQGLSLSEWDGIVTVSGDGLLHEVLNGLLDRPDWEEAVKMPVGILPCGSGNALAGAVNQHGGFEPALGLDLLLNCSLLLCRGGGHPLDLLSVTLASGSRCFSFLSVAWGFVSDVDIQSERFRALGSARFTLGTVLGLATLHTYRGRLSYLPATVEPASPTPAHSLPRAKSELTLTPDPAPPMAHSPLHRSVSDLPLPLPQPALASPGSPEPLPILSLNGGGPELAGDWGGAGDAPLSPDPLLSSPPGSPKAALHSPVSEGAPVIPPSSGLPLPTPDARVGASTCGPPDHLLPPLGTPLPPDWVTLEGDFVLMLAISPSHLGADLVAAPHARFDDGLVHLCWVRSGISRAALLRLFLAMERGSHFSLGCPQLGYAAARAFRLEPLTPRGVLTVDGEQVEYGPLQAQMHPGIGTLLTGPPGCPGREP

[3] = target: T1, Sphingosine kinase 2 (Homo sapiens); conditions: at 1 µM
[4] = target: Casein kinase II subunit alpha (Homo sapiens) (UniProt P68400); conditions: at 0.1 µM
[5] = target: Casein kinase II subunit alpha (Homo sapiens) (UniProt P68400); conditions: at 1 µM
[6] = target: T2, Inhibitor of nuclear factor kappa-B kinase subunit alpha (Homo sapiens) (UniProt O15111); conditions: at 0.1 µM
T2 sequence (whole entry): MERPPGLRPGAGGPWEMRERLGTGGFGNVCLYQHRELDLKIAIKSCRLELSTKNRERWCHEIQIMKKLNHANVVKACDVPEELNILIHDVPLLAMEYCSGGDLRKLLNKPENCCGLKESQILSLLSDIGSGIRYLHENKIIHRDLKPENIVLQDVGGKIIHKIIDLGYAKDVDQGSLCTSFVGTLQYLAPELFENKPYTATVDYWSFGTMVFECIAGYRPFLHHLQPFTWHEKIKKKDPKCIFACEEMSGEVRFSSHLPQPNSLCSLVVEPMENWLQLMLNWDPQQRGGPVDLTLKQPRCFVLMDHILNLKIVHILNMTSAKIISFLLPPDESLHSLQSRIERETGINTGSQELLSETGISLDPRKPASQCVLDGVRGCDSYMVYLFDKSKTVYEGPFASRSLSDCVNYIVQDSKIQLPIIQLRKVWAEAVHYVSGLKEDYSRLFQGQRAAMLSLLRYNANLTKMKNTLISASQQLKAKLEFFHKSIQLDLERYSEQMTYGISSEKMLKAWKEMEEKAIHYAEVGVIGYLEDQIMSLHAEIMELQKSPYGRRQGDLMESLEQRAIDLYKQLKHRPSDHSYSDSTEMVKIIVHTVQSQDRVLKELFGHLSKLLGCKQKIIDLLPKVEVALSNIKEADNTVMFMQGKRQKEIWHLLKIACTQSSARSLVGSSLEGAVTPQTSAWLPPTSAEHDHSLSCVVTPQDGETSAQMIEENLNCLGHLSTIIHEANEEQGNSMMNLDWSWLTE

[7] = target: T2, Inhibitor of nuclear factor kappa-B kinase subunit alpha (Homo sapiens); conditions: at 1 µM
[8] = target: T3, Inhibitor of nuclear factor kappa-B kinase subunit beta (Homo sapiens) (UniProt O14920); conditions: at 0.1 µM
T3 sequence (whole entry): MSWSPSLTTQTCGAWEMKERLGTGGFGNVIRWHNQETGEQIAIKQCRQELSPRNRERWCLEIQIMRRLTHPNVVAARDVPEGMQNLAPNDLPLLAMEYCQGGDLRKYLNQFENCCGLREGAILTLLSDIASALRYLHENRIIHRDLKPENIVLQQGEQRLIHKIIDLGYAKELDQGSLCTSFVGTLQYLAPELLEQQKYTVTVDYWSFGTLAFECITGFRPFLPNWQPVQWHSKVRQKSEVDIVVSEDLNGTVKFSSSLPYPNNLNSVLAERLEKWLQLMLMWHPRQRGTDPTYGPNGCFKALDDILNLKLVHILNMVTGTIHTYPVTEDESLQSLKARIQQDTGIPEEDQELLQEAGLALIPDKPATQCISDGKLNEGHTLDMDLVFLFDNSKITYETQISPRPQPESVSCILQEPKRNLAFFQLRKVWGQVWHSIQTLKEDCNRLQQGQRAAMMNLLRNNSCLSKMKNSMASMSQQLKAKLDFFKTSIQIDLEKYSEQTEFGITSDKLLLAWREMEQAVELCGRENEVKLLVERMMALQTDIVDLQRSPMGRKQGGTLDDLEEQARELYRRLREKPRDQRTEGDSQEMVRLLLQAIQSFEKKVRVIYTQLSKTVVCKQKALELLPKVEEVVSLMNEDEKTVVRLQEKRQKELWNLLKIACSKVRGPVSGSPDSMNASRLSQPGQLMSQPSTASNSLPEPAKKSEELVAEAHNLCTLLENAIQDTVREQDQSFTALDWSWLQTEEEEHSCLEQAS

[9] = target: T3, Inhibitor of nuclear factor kappa-B kinase subunit beta (Homo sapiens); conditions: at 1 µM
[10] = target: T4, Inhibitor of nuclear factor kappa-B kinase subunit epsilon (Homo sapiens) (UniProt Q14164); conditions: at 0.1 µM
T4 sequence (whole entry): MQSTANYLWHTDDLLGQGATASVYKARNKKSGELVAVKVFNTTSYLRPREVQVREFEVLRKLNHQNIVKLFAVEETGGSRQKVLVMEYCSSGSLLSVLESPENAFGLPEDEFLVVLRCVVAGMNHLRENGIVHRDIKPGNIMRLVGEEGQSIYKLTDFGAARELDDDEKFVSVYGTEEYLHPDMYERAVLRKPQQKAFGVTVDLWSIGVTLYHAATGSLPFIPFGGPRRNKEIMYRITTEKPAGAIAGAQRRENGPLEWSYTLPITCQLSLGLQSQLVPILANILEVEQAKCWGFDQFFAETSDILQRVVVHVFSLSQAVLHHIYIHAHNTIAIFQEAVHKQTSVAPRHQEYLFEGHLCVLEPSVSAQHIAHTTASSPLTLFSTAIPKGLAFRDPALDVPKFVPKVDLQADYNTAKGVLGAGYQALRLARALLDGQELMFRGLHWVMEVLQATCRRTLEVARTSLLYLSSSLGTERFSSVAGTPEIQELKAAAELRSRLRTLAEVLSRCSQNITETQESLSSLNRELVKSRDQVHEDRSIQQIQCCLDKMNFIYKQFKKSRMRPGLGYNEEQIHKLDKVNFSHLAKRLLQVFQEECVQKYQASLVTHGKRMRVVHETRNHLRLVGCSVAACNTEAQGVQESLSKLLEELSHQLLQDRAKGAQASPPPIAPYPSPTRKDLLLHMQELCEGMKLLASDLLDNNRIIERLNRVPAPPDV

[11] = target: T4, Inhibitor of nuclear factor kappa-B kinase subunit epsilon (Homo sapiens); conditions: at 1 µM
[12] = target: T5, Serine/threonine-protein kinase Nek1 (Homo sapiens) (UniProt Q96PY6); conditions: at 0.1 µM
T5 sequence (whole entry): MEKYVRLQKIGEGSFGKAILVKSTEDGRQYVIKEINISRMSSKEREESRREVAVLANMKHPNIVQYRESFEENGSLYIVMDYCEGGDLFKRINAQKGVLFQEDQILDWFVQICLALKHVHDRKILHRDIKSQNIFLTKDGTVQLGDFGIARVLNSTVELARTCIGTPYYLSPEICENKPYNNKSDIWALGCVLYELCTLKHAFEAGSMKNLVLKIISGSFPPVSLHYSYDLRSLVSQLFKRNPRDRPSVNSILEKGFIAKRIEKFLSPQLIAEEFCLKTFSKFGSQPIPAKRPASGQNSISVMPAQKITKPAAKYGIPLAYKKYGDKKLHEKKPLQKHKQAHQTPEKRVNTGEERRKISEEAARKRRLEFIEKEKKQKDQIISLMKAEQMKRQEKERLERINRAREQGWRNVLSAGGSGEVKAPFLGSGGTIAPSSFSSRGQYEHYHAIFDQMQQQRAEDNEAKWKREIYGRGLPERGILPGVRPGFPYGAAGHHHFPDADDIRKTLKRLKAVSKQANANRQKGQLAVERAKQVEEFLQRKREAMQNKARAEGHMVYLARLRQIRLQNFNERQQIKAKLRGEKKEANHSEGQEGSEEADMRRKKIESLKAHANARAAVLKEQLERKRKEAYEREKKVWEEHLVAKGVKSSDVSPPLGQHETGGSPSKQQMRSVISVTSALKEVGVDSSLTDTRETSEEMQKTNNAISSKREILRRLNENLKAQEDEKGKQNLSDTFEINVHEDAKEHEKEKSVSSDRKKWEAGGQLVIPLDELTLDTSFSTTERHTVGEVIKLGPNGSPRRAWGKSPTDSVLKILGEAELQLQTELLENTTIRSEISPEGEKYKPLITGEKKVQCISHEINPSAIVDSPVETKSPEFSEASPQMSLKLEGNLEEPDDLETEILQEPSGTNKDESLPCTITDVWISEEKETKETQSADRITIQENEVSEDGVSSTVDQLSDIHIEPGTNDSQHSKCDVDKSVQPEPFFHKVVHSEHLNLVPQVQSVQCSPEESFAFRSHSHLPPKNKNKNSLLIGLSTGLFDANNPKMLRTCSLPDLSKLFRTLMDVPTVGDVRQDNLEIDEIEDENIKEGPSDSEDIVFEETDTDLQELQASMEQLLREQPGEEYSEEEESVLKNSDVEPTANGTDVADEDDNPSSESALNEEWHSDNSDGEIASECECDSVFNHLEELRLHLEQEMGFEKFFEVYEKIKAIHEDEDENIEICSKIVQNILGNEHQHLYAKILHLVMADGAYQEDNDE

[13] = target: T5, Serine/threonine-protein kinase Nek1 (Homo sapiens); conditions: at 1 µM
[14] = target: T6, Serine/threonine-protein kinase Nek2 (Homo sapiens) (UniProt P51955); conditions: at 0.1 µM
T6 sequence (whole entry): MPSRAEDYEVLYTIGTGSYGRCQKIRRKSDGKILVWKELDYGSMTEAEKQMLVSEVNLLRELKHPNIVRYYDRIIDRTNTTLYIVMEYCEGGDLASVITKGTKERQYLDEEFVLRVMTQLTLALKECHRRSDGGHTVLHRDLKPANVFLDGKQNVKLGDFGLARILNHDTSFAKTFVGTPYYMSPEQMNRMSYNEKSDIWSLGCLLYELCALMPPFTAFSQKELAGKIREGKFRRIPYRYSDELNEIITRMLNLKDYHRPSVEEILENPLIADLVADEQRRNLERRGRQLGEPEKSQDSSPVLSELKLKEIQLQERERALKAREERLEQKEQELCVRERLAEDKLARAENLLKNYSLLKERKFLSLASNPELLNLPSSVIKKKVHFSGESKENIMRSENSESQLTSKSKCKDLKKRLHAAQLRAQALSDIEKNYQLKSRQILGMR

[15] = target: T6, Serine/threonine-protein kinase Nek2 (Homo sapiens); conditions: at 1 µM
[16] = target: Serine/threonine-protein kinase Nek6 (Homo sapiens) (UniProt Q9HC98); conditions: at 0.1 µM
[17] = target: Serine/threonine-protein kinase Nek6 (Homo sapiens) (UniProt Q9HC98); conditions: at 1 µM
[18] = target: Serine/threonine-protein kinase Nek7 (Homo sapiens) (UniProt Q8TDX7); conditions: at 0.1 µM
[19] = target: Serine/threonine-protein kinase Nek7 (Homo sapiens) (UniProt Q8TDX7); conditions: at 1 µM
[20] = target: T7, Serine/threonine-protein kinase Nek9 (Homo sapiens) (UniProt Q8TD19); conditions: at 0.1 µM;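 further: reported value is the mean percent inhibition of NEK9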
T7 sequence (whole entry): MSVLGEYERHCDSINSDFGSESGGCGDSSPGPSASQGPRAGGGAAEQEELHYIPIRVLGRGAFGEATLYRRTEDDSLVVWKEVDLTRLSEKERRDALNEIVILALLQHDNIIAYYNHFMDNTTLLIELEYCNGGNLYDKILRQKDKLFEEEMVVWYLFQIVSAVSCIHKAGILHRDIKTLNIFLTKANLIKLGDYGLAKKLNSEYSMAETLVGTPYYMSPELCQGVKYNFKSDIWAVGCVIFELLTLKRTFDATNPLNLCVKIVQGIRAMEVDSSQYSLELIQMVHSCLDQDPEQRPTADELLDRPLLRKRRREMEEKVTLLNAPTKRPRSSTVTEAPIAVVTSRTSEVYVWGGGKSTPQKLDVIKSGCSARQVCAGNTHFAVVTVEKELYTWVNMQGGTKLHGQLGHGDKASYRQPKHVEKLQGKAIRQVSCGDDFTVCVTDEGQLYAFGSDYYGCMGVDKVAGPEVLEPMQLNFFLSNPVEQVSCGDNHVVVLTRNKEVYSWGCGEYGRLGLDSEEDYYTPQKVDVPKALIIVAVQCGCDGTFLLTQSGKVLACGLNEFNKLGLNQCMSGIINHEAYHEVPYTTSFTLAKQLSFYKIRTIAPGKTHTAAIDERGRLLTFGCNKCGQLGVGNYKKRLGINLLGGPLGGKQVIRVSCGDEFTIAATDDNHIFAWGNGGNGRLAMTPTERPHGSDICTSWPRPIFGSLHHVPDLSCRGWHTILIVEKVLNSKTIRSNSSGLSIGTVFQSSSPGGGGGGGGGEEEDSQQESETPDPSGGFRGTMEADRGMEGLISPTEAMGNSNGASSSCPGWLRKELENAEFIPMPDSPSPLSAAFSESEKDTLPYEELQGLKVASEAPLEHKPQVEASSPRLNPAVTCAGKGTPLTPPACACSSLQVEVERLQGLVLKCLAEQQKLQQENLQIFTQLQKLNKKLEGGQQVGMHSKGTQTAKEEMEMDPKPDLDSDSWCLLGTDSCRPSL

Sequence of Serine/threonine-protein kinase Nek6 (Homo sapiens) (Q9HC98 whole entry): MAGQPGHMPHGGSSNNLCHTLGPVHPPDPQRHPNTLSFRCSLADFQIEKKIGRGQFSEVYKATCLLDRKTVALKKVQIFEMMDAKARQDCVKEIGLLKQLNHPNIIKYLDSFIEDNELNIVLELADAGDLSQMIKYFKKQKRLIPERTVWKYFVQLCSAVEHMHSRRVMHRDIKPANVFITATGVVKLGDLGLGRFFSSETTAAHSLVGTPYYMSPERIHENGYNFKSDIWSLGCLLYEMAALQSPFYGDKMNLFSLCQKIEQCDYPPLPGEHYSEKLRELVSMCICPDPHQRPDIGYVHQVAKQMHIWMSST
Sequence of Casein kinase II subunit alpha (Homo sapiens) (P68400 whole entry, looked up): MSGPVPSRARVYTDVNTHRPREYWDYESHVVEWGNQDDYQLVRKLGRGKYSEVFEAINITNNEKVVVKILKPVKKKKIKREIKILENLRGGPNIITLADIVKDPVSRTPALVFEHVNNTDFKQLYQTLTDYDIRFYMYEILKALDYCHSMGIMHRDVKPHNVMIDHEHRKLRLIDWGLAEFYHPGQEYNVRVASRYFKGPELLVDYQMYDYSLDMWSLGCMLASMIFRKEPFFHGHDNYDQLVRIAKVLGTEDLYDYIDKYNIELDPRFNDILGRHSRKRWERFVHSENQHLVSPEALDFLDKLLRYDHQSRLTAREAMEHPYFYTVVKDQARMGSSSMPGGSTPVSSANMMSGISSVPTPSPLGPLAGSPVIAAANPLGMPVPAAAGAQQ
Sequence of Serine/threonine-protein kinase Nek7 (Homo sapiens) (Q8TDX7 whole entry, looked up): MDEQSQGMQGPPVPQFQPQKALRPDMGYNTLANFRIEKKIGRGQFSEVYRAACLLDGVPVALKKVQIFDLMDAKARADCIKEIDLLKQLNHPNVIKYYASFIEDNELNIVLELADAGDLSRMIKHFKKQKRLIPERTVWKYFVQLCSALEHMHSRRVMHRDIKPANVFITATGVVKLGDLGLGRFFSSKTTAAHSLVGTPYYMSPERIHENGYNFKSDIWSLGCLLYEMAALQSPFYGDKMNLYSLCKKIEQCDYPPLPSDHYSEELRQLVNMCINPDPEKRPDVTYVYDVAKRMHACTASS
Sequence of Sphingosine kinase 1 (Homo sapiens) (Q9NYA1 whole entry): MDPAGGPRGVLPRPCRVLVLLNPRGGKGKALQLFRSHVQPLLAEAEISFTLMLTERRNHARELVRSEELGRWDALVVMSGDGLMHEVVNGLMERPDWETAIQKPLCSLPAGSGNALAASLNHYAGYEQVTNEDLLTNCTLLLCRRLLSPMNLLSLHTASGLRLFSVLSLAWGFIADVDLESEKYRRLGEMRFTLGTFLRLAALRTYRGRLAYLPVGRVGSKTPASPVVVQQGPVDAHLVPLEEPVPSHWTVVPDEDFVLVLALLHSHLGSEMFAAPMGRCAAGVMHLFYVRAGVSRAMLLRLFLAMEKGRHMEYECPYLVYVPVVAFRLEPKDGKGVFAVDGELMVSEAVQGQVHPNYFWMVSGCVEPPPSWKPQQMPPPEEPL

Row | Compound | inhibition [1] | inhibition [2] | inhibition [3] | inhibition [4] | inhibition [5] | inhibition [6] | inhibition [7] | inhibition [8] | inhibition [9] | inhibition [10] | inhibition [11] | inhibition [12] | inhibition [13] | inhibition [14] | inhibition [15] | inhibition [16] | inhibition [17] | inhibition [18] | inhibition [19] | inhibition [20]
1 | Cc1cccc(-c2n[nH]cc2-c2ccc3ncccc3n2)n1 | -1.51% | 0.61% | 0.2% | 1.46% | 4.82% | 2.07% | 5.93% | 0.87% | 0.63% | 0.62% | 2.37% | 2.07% | 2.35% | 1.59% | 1.08% | 1.75% | 3.64% | 2.98% | 1.74% | 1.6%
2 | COc1cc2c(cc1Nc1nc(N3CCc4ccccc43)c3cc[nH]c3n1)N(C(=O)CN(C)C)CC2 | -1.12% | -0.36% | 0.81% | 0.13% | -9.3% | 2.9% | 0.37% | 4.25% | -1.42% | 0.88% | -0.46% | 1.31% | 1% | 2.74% | 3.53% | 0.8% | -0.68% | 3.4% | 3.29% | 4.32%
